# Where “and” joins values, the source holds several entries; their conditions need not be identical. Equal entries are not always repeated. The whole screen tested about 340,000 compounds, of which about 6,200 (1.8%) were called active. About 10% were inconclusive and are not listed. Calls follow the shape of the dose curve; as a rule, active = well fitted activation curve with a large enough effect; inconclusive = small, poorly fitted or top-dose-only effect; inactive = no such curve, though single readings can be large or run the other way. What follows is part of a selection rich in actives, with near analogues and random picks from the rest. Some structures have more than one record in an assay (separate samples or runs), and their calls can disagree.
# Test: A quantitative high throughput screen for small molecules that induce DNA re-replication in SW480 colon adenocarcinoma cells. Also: nearly all actives have a fitted effect of over 55% in size. As to re-replication activation: % of control where 0% means no effect.
# Conditions: Hoechst DNA content imaging, 48 h; series mostly up to 46.1 µM; re-replication activation: at the top concentration
# Summary of the method: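 Quantitative HTS format with DMSO vehicle controls; 48 hr drug incubation at 37 C, then 40 min Hoechst staining and scanning imager measurement at 405 nm excitation.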
# Potency is read from the fitted curve at half-maximal effect.
SMILES,re-replication activation,Potency
COc1ccc(NC(=S)NC2CCS(=O)(=O)C2)cc1 (stereo not given),-4.58% (inactive),
O=C(O)c1ccc([N+](=O)[O-])cc1Sc1ccsc1,-2.95% (inactive),
CN(C(=O)COC(=O)Cc1ccccc1[N+](=O)[O-])C1CCS(=O)(=O)C1 (stereo not given),0.116% (inactive),
FC(F)(F)c1cnc(Oc2ccccc2-c2nnc(-c3ccc(Cl)cc3)o2)c(Cl)c1,-3.88% (inactive),
OCC(O)C1OCOC(C(O)CO)C1O (stereo not given),0.851% (inactive),
c1ccc(-c2cc3c(NCC4COc5ccccc5O4)ncnc3s2)cc1 (stereo not given),,18.4 µM (active)
O=c1oc2ccccc2c(=O)c2ccccc12,-5.45% (inactive),
COc1ccc(C(=O)Nc2ccc(C3(C#N)CCCC3)cc2)cc1OC,10.6% (inactive),
CCOC(=O)c1sc(NC(=O)COc2ncnc3ccccc23)c(C(=O)OCC)c1C,6.73% (inactive),
CCCCN1C(=O)/C(=C2/C=CC=CN2C)SC1=S,3.3% (inactive),
CC(=O)c1c(OCC(=O)N(C)C2CCCCC2)ccc2c(C)cc(=O)oc12,-0.36% (inactive),
CCOc1ccccc1NC(=O)Cn1nnc(C(=O)NCc2cccs2)c1N,,0.146 µM (active)
O=c1cc(-c2ccccc2)[nH]c2cc(F)ccc12,,0.92 µM (active)
Cc1ccc(S(=O)(=O)CCC(=O)OCC(=O)N(C)Cc2ccccc2)cc1,-66.5% (inactive),
Nc1ccc2nc3c(=O)[nH]c(=S)[nH]c3nc2c1,,4.61 µM (active)
CCOC(=O)C1=CN(Cc2ccc(Br)cc2)S(=O)(=O)N(C)C1C (stereo not given),-0.811% (inactive),
CN(C)C(=O)CCc1ccc2c3c([nH]c2c1)[C@]1(CCC2CCCC2)[C@@H](C(=O)N2CCOCC2)C[C@H](CC(=O)NCc2ccco2)C(=O)N1CC3,19.7% [at 9.22 µM] (inactive),
CN(C)c1ccc(CSc2ccccc2)cc1,-9.06% (inactive),
Cc1ccc(-c2nn(-c3ccc(F)cc3)cc2C(=O)NCC(c2cccs2)N2CCOCC2)cc1 (stereo not given),,23.1 µM (active)
Cc1cc(OCCCC(=O)Nc2cc(S(=O)(=O)N3CCOCC3)ccc2N2CCOCC2)ccc1Cl,-0.175% (inactive),
Cc1ccc(-n2c(O)c(C=Nc3ccc(S(=O)(=O)Nc4ncccn4)cc3)c3ccccc3c2=O)cc1C,-2.11% (inactive),
O=C1CC(c2ccccc2)C(c2ccccc2)=NN1 (stereo not given),0.345% (inactive),
CCOC(=O)C1=C(C)Nc2nc3ccccc3n2C1c1cccs1 (stereo not given),-4.46% (inactive),
CCCCNCCS(=O)(=O)NCc1ccccc1,2.26% (inactive),
CN(C(=O)c1ccc(NC(=O)Cc2cccc(NC(=O)C3CCN(C(=O)c4ccccc4)CC3)c2)cc1)C1CC1,-22.3% [at 9.22 µM] (inactive),

SMILES,re-replication activation,Potency
O=C(O)C(=Cc1ccccc1[N+](=O)[O-])c1ccccc1,-4% (inactive),
COc1ccc(C(=O)CC(=O)C(=O)Nc2cc([N+](=O)[O-])ccc2OC)cc1,-3.76% (inactive),
Cc1cccc(OCC(=O)OCC(=O)Nc2ccc(Cl)cn2)c1,1.42% (inactive),
C=CCCC(=O)N1C[C@H]2CON(C)[C@H]2C[C@H]1c1cccc(Nc2ccccc2)c1,-6.4% [at 9.22 µM] (inactive),
CCCC(O)(c1ccccc1)C(c1ccccc1)c1ccccn1 (stereo not given),-10.4% (inactive),
COc1ccc(/C=C2/CCCc3ccccc3C2=O)cc1,,9.2 µM (active)
Cc1ccc(N2CCN(C3=NC(=O)/C(=C\c4cccs4)S3)CC2)cc1,-6.21% (inactive),
O=C1c2ccccc2C(=O)N1CCC#Cc1ccc2cc(C3(O)CCCCC3)oc(=O)c2c1,-6.42% (inactive),
CC(C)(C)OC(=O)CNC(=O)c1[nH]cnc1C(=O)N[C@@H](CCCCN)C(=O)OC(C)(C)C,-0.556% (inactive),
CCCc1cc(=O)[nH]c(SCC(=O)Nc2ccc(C(=O)Nc3ccccc3OC)cc2)n1,3.29% (inactive),
Cc1cc(C(=O)Nc2nnc(C3CC3)s2)c(C)s1,-62.8% (inactive),
O=C(CCCCCCCC(=O)N1CCCCC1)N1CCCCC1,-6.64% (inactive),
CCCCOc1ccc(C(=O)NCC(=O)OCC(=O)c2c(N)n(C)c(=O)n(C)c2=O)cc1,-0.586% (inactive),
CCS(=O)(=O)Nc1ccc(C2=NN(S(=O)(=O)c3ccc(F)cc3)C(c3ccco3)C2)cc1 (stereo not given),-5.85% (inactive),
Cc1cc(Nc2cc(N3CCN(C)CC3)nc(Sc3ccc(NC(=O)C4CC4)cc3)n2)n[nH]1,,0.259 µM (active)
CCOc1ccc(-n2c(SCC(=O)Nc3cc(C(=O)O)ccc3Cl)nc3ccccc3c2=O)cc1,-13.2% (inactive),
O=C1NC(c2ccccc2)Cc2ccncc21 (stereo not given),-3.42% (inactive),
COc1cccc(CC(=NO)c2cccc(OC)c2)c1,2.86% (inactive),
COc1ccc(CCNC(=O)Cn2c(=O)n(CC3CCCO3)c(=O)c3ccccc32)cc1OC (stereo not given),4.93% (inactive),
COc1ccccc1N1CCN(C(=O)c2ccc(Cl)c(S(=O)(=O)N3CCCC3)c2)CC1,3.04% (inactive),
CCCn1nc(NS(=O)(=O)c2ccccc2)c2cc3cc(C)ccc3nc21,-277% (inactive),
Cc1ccc(C(=O)NNC(=O)c2ccc3c(c2)OCCO3)cc1,-4.97% (inactive),
CCN(CC)c1ccc(/C=N/Nc2nc(C)cc(C)n2)c(O)c1,,8.2 µM (active)
Cc1noc(C)c1S(=O)(=O)N(C)C[C@H]1Oc2c(NC(=O)Nc3ccc4c(c3)OCO4)cccc2C(=O)N([C@H](C)CO)C[C@@H]1C,12.8% (inactive),
CCCCN(Cc1ccccc1)C(=O)C1CCN(Cc2sccc2C)CC1,,14.6 µM (active)

SMILES,re-replication activation,Potency
O=C(COC(=O)/C=C/c1ccc(Br)o1)Nc1cccc(S(=O)(=O)N2CCOCC2)c1,-3.84% (inactive),
COc1cc(OC)cc(-c2c(C#Cc3ccsc3)c3cc(-c4ccc(SC)cc4)ccc3n2C)c1,12% (inactive),
CN(Cc1ccccc1)C(=O)COC(=O)/C=C/c1ccc2c(c1)OCO2,-5.02% (inactive),
CC(C)(C)c1nnc2sc(SCC(O)=C(C#N)c3nc4ccccc4[nH]3)nn2c1=O,-1.77% (inactive),
Cc1cc(-c2n[nH]c(=S)n2/N=C/C(Br)=C/c2ccccc2)n[nH]1,,6.51 µM (active)
COC(=O)Cc1csc(/N=C/c2c(O)n(-c3cccc(C(F)(F)F)c3)c(=O)c3ccccc23)n1,,inactive and 11.6 µM (active)
C=CCn1c(SCC(=O)NCC2CCCO2)nc2sc(C)c(C)c2c1=O (stereo not given),0.372% (inactive),
O=C(NN=Cc1ccccc1O)NN=Cc1ccccc1O,,16.4 µM (active)
N#CC1(Nc2ccc(-c3ccc(Cl)cc3)cc2)CCCC1,1.38% (inactive),
Cc1cc(NC(=O)CN2C(=O)NC(CC(C)C)C2=O)no1 (stereo not given),-8.09% (inactive),
Fc1ccccc1CCNc1nnnn1-c1ccccc1,8.82% (inactive),
C[C@@H]1ON(C)[C@H]2C[C@H]3c4cc(N5CCN(C)CC5)ccc4CCN3C(=O)[C@@H]12,-3.9% (inactive),
COc1ccc(NC(=O)CSc2nc3ccccc3c(=O)n2C)cc1,-4.2% (inactive),
O=C(NNC(=O)c1ccccc1O)c1ccccc1O,,1.64 µM (active)
CCCNC(=O)c1c(N)n(-c2ccc(S(N)(=O)=O)cc2)c2nc3ccccc3nc12,,0.82 µM (active)
COC(=O)Cc1csc(Nc2c(C)n(C)n(-c3ccccc3)c2=O)n1,-10.6% (inactive),
COc1ccc(OC)c2[nH]c(=O)c(CCNC(=O)C(=O)c3c[nH]c4ccccc34)cc12,,20.6 µM (active)
Cc1ccc(S(=O)(=O)NCC(=O)NNC(=O)c2ccc(Br)cc2)cc1C,-3.8% (inactive),
Cc1ccc(CN2CCC(n3nccc3NC(=O)CCCc3ccccc3)CC2)o1,-0.682% (inactive),
Oc1ccccc1C1=NN(c2ccccc2)C(c2ccccc2)C1 (stereo not given),,8.2 µM (active)
O=C(O)c1cccc(N2C(=O)Nc3ccccc3N2O)c1,-10.1% (inactive),
CC1C(=O)N(Cc2ccccc2)c2ccccc2N1C(=O)c1ccccc1 (stereo not given),14.5% (inactive),
CN(Cc1ccc(CNC[C@H]2O[C@@H](n3cnc4c(N)ncnc43)[C@H](O)[C@@H]2O)o1)S(C)(=O)=O,-0.482% (inactive),
CN1OC(COC(=O)c2ccc(Cl)cc2)CC1c1ccccc1 (stereo not given),-2.4% (inactive),
CCCOc1ccc(C(=O)C(CCC(CNCC)C(=O)c2ccc(OCCC)cc2)CNCC)cc1 (stereo not given),,9.2 µM (active)

SMILES,re-replication activation,Potency
COc1ccc(C(=O)Nc2cccc(/C=C(/CCC(=O)O)c3nc4ccccc4s3)c2)cc1,-7.51% (inactive),
COc1ccc(C2NC(=O)N(C)C(C)=C2[N+](=O)[O-])cc1 (stereo not given),3.98% (inactive),
COc1ccc(-c2nc3cnccn3c2NC2CCCCC2)cc1-c1cccc(Cl)c1,,5.17 µM (active)
Cc1ccn(CCC(=O)N2c3ccccc3CC2C)n1 (stereo not given),3.35% (inactive),
COc1ccc(C2=Nn3c(nnc3-c3ccccc3OC)SC2)cc1OC1CCCC1,,2.31 µM (active)
CCCCN1CC(COCc2ccccc2)OCCS1(=O)=O (stereo not given),1.34% (inactive),
CC(=O)/C(=N\Nc1ccc(Cl)cc1Cl)Sc1cccc2cccnc12,,6.51 µM (active)
CC1=C(C)CC(C(=O)NNC(=O)c2ccccc2O)C(C(=O)O)C1 (stereo not given),2.89% (inactive),
COc1cc(/C=C2\Oc3ccc(C#Cc4ccc(O)cc4)cc3C2=O)cc(OC)c1,-3.34% (inactive),
O=C(NCc1ccccc1)c1cccc(NC(=O)C2CCCCC2)c1,-9.55% [at 9.22 µM] (inactive),
O=C(c1cccnc1)N(Cc1ccccc1)C(=O)c1cccnc1,-7.61% (inactive),
Cc1ccc(OCC(=O)Nc2ccc(N3CCN(C(=O)c4ccco4)CC3)cc2)c(C)c1,-23.1% (inactive),
CC1CN(C(=O)c2ccc([N+](=O)[O-])s2)CC(C)O1 (stereo not given),-11.6% (inactive),
Cc1ccc(C(=O)O)c(NC=O)c1OCc1ccccc1,-4.14% (inactive),
O=C(c1ccc(N2CCOCC2)c([N+](=O)[O-])c1)N1CCN(c2ccccc2F)CC1,-0.686% (inactive),
CC(OC(=O)c1c(F)cccc1F)C(=O)NCCC1=CCCCC1 (stereo not given),5.62% (inactive),
COc1ccc(C2/C(=C(/O)c3ccc4c(c3)CC(C)O4)C(=O)C(=O)N2Cc2ccncc2)cc1 (stereo not given),-1.61% (inactive),
CCCCN(C(=O)c1cccc(N2C(=O)c3ccccc3C2=O)c1)c1c(N)n(CCCC)c(=O)[nH]c1=O,-14.2% (inactive),
NC1=NOC(=O)C1C1CCCCC1 (stereo not given),0.706% (inactive),
CCCN1C2CCCC1CC(NC(=O)c1cccc(OC)c1)C2 (stereo not given),-3.5% (inactive),
Cc1cc(N2CCN(c3ccccc3)CC2)nc(N2CCOCC2)n1,-2.59% (inactive),
CC(C)(C)OC(=O)C1=C(CO)CS[C@@H]2[C@H](NC(=O)Cc3ccccc3)C(=O)N12,-42.1% (inactive),
CCN(CC(=O)Nc1c(F)cccc1F)C(=O)Cc1cccs1,-73.1% (inactive),
O=C(CC1NCCNC1=O)Nc1ccc(Oc2ccccc2)cc1 (stereo not given),6.95% (inactive),
CCCOc1ccc(Cn2ccnc2)cc1[N+](=O)[O-],-3.74% (inactive),

# From PubChem BioAssay AID624297 (National Center for Advancing Translational Sciences (NCATS), 2012)
